Screening data deposited in PubChem BioAssay by National Center for Advancing Translational Sciences (NCATS).
Hits are enriched below; roughly 17% of the tested compounds scored in any of these assays.
ClpP mod: qHTS Assay for Activators of ClpP; AID 651965, 2013; actives 1.9% (n = 340,000); Potency, µM (doses to about 57.5 µM), for the others: at the top dose activity change, negative = active; purified B. subtilis ClpP, FRET peptide cleavage, 20 min; active = well fitted falling curve with a large enough effect; inconclusive = small, poorly fitted or top-dose-only effect; inactive = no such curve, though single readings can be large or run the other way; note: the source files actives as falling curves though it sought activators and does not explain the sign; nearly all actives have a fitted effect of over 65% in size
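Buffer: 100 mM Tris/HCl pH8, 100 mM KCl, 0.05% low protease BSA, 2.5% glycerol, 0.01% Tween-20. ClpP 10 microg/mL final; 20 min RT; delta FRET normalized to ADEP and DMSO controls.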
TDP1 cell CPT: growth inhibition of DT40 Tdp1-/-;hTDP1 cells with camptothecin (screen for TDP1 inhibitors); actives 12% (n = 420,000); AID 686979; Potency, µM (top dose mostly 46.2 µM), inactives show at the top dose activity change, negative = growth inhibition, most hits filed as inhibitors; chicken DT40 Tdp1-/-;hTDP1 cells + 20 nM CPT, ATP luminescence, 48 h; note: % is set by controls: 0 for no effect and ±100 for the full control effect; nearly all actives have a fitted effect of over 55% in size
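Chicken DT40 Tdp1-/- cells complemented with human TDP1, 400 cells/well, exposed to compounds plus 20 nM camptothecin for at least 48 h at 37 C; viability read as ATP content by CellTiter-Glo luminescence.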
TDP1 inh: blocks human tyrosyl-DNA phosphodiesterase 1. Q9NUW8. recombinant TDP1, AlphaScreen DNA substrate cleavage. Potency, µM (titrated, usually from 130 µM), for the others: at the highest dose activity change, negative = inhibition, most hits filed as inhibitors. actives 0.28% (n = 350,000). AID 485290; note: % is set by controls: 0 for no effect and ±100 for the full control effect; nearly all actives have a fitted effect of over 40% in size
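Compounds were preincubated with Tdp1 (1 nM final) for 15 min at room temperature before substrate (15 nM final) started a 5 min reaction; beads (10 ug/ml final) were then added for 10 min before AlphaScreen detection.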
TDP1 cell noCPT: qHTS for Inhibitors of human tyrosyl-DNA phosphodiesterase 1 (TDP1): qHTS in cells in absence of CPT | DT40 Tdp1-/- hTDP1 cells, no CPT, ATP luminescence, 48 h | Potency, µM (series often up to 46.2 µM), for the others: at the highest dose activity change, negative = growth inhibition, usual class: inhibitors | actives 15% (n = 420,000) | AID 686978, 2013; note: % is set by controls: 0 for no effect and ±100 for the full control effect; nearly all actives have a fitted effect of over 55% in size
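Compound effects on proliferation are scored in DT40 Tdp1-/-;hTDP1 cells in the absence of CPT. ATP levels (CellTiter-Glo luminescence) are recorded after a ≥48 hr, 37 °C incubation.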
* = called active by the depositor; ? = inconclusive; . = not tested or not shown; ! = not confirmed by another sample; [ ] = remark or other dose. Unless noted, calls come from the whole dose curve; as a rule, active = well fitted curve in the direction sought with a large enough effect; inconclusive = small, poorly fitted or top-dose-only effect, or another doubt; inactive = no such curve, though single readings can be large; an effect the other way counts as inactive or inconclusive. Potency is the fitted concentration of half-maximal effect.

SMILES	ClpP mod	TDP1 cell CPT	TDP1 inh	TDP1 cell noCPT
O=C(CSc1nnc(CNc2ccc(F)cc2)o1)N1c2ccccc2Sc2ccccc21	-1%	21µM*	9%	26µM*
Cn1c(-c2ccncc2)nc2cc(C(=O)N3CCCC3c3nccs3)cc(NC(=O)C3CCC3)c21 (stereo not given)	.	-12%[9.04 µM]	.	-15%
c1csc(-c2nn3c(C4CCCCC4)nnc3s2)c1	-2%	?	.	?
CCc1nnc(NC(=O)CSc2nc3c([nH]c4ccccc43)c(=O)n2-c2ccc(Cl)cc2)s1	-20%	-27%	5%	-23%
Cc1ccc(NC(=O)CCn2nc(C)c3c(C)n(-c4ccccc4)nc3c2=O)cc1Cl	-1%	-12%	3%	-8%
c1ccc(COc2cccc(-c3cc4nc(NCCOc5ccccc5)ccn4n3)c2)cc1	4%	?	.	?
COc1ccc(NC(=O)c2sc(Cl)nc2-c2ccccc2)cc1	-5%	?	1%	?
CN(Cc1ccccc1)C(=O)c1ccc(CSc2nc3cccnc3n2Cc2ccccc2)cc1	5%	12µM*	7%	?
Cc1cc(N)n2nc(-c3ccccc3)cc2n1	28µM*	-38%	5%	?
Cc1ccc(NC(=O)Cn2c(=O)n(CCC(=O)NCc3ccccc3Cl)c(=O)c3ccccc32)c(C)c1	-2%	-6%	-4%	-1%
COc1ccc(CCNC(=S)Nc2cccc3ccccc23)cc1	3%	?	11%	16µM*
CCN1CCN(c2ccc(S(=O)(=O)N3CCOCC3)cc2NC(=O)C(C)Oc2ccc(Cl)cc2)CC1 (stereo not given)	.	?	0%	18µM*
CCN(CC)S(=O)(=O)c1ccc(NC(=O)C2c3ccccc3Oc3ccccc32)cc1	-3%	23µM*	8%	16µM*
CC[n+]1c(/C=C(\C)OC)sc2ccccc21	.	-6%	12%	-16%
Nc1nn(-c2ccccc2)c(N)c1N=Nc1ccc2c(c1)OCO2	3%	3.7µM*	5%	4.1µM*
C/C(=N\Nc1ncc(Cl)cc1Cl)c1ccc(C#N)cc1	47%	-6%	-1%	7%
CCCC(=O)NC(NC(=S)Nc1c(C)n(C)n(-c2ccccc2)c1=O)C(Cl)(Cl)Cl (stereo not given)	1%	?	3%	29µM*
Cc1cc(C)c2[nH]c(=O)c(CN(Cc3ccco3)C(=O)c3cccs3)cc2c1	.	.	2%	.
Cc1ccc(C(C)NC(=O)c2cc3ccccc3oc2=O)cc1C (stereo not given)	?	-16%	.	-5%
CN(C)c1cc(-c2cccc(NS(C)(=O)=O)c2)ncn1	.	-25%	.	-6%
O=S(=O)(Nc1ccc2c(c1)nc1n2CCOC1)c1ccc(Cl)cc1	2%	?	2%	13µM*
O=C1[C@H](Cc2ccccc2)NCCCC[C@@H](c2ccco2)N1Cc1ccccc1	1%	?	.	13µM*!
CCOc1ccccc1C(=O)Nc1cc2c(cc1N1CCCC1)n(CC)c(=O)n2CC	3%	4.6µM*	15%	4.6µM*
Cc1cccc(C)c1N1CCN(C(c2cc3ccccc3o2)c2nnnn2C(C)(C)C)CC1 (stereo not given)	-1%	15µM*	.	?
CCN=c1sc(C(=O)NCCc2ccccc2)cc(=O)n1CC	-1%	?	2%	18µM*
SMILES	ClpP mod	TDP1 cell CPT	TDP1 inh	TDP1 cell noCPT
Cc1cccc(NC(=S)N/N=C/C(C)c2ccccc2)c1C (stereo not given)	.	-26%	0%	?
CC(C)(C)NC(=O)N1CCN(c2nc3ccc(Cl)cc3s2)CC1	1%	23µM*	.	18µM*
COc1cccc(Nc2ncc3nc(C)c(=O)n(C[C@H]4CCCO4)c3n2)c1	.	-7%	.	-9%
COc1ccc(CN(C)C(=O)COC(=O)c2c(-c3ccccc3Cl)noc2C)cc1	.	?	4%	?
CC(NC(=O)/C(C#N)=C/c1ccc(OCC(=O)O)cc1)c1ccccc1 (stereo not given)	-1%	1%	.	-7%
COCc1cc(C)nc(NCCO)c1C#N	32µM*	-8%	5%	-6%
CN(C)CCCNc1cc(C(C)(C)C)nc2c(-c3ccc(Cl)cc3)cnn12	.	13µM*	4%	?
CC1(C(=O)Nc2ccc3c(c2)OCO3)CCN1Cc1ccccc1OC(F)F (stereo not given)	0%	?	.	?
CN(C)Cc1ccccc1-c1nc(NC2CCNCC2)c2ccccc2n1	.	0.37µM*	.	0.65µM*
O=C1NCCN/C1=C\C(=O)c1cccc(Br)c1	-1%	-21%	5%	-27%
c1ccc(-c2nc(NCc3cccs3)c3ccccc3n2)cc1	.	-14%	-3%	?
COc1ccc(CCNC[C@@H](O)c2ccc(O)cc2)cc1OC	.	.	-7%[56.1 µM]	.
Fc1ccc(-c2noc3ncnc(NCC4CCN(Cc5ccc(Cl)cc5)CC4)c23)cc1	2%	?	5%	13µM*
Cc1ccc(NC(=S)NCC23C=CC(O2)C2C(=O)N(c4ccc(C)cc4)C(=O)C23)cc1 (stereo not given)	1%	18µM*	10%	?
COCCn1c(=O)c(-c2cc(F)cc(F)c2)nc2cnc(Nc3cccc(OC)c3)nc21	.	7%	.	-22%
COc1ccc(-n2c(=O)c3c4c(sc3n(Cc3ccc(F)cc3)c2=O)CCCC4)c(OC)c1	-1%	21µM*	3%	15µM*
CCC1CC=CC2C1C(=O)N(Cc1ccccc1)C2c1ccc(C(F)(F)F)cc1 (stereo not given)	.	.	-8%	.
Cc1ccc(NC(=O)Cn2c(=O)n(CCc3ccccc3)c(=O)c3c4c(sc32)CCCC4)cc1C	2%	8%	6%	-3%
COC(=O)N(C)C[C@H]1OCc2cn(nn2)CCCC(=O)N([C@@H](C)CO)C[C@@H]1C	0%	-1%	.	16%
CCOC(=O)N1CCC(N2CCCC(C(=O)c3ccc4cc(OC)ccc4c3)C2)CC1 (stereo not given)	.	23µM*	5%	15µM*
CC(C)(CO)NC(=S)NCc1ccco1	.	3%	-11%	-3%
COC(=O)NC(CC(C)=O)c1ccc(Cl)cc1 (stereo not given)	.	.	3%[21 µM]	.
O=C(NC(c1ccccc1)c1ccsc1)C1CCN(Cc2ccccc2)CC1 (stereo not given)	-2%	?	.	?
NS(=O)(=O)c1ccc(NC(=S)NC(=O)c2ccc(Br)o2)cc1	.	?	3%	?
CCCCCCCCN1C(=O)[C@H](CC(=O)N2CCC(c3ccccc3)CC2)C[C@@]2(C(=O)OC)CCCCC=C12	-1%	?	.	18µM*
